Measurements reported in the supplement of paper PMC12067093, “Discovery and optimisation of a covalent ligand for TRIM25 and its application to targeted protein ubiquitination” (Chemical Science, 2025).
Of roughly 21,000 targets only a part is listed; those with the largest changes were picked by preference.

Compound: CC1Cc2ccccc2N1C(=O)C1CCCN(C1)C(=O)CCl (mixture of isomers) [TRIM25 ligand 11 (diastereomer mixture)]
Experiment: probe-labelled cysteine peptide fold change vs DMSO (competition) (log2 fold change); higher = less target engagement (more negative = stronger competition)
Conditions: THP-1, incubation time: 4 h
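Note: competitive chemoproteomic profiling in live THP-1 cells with an iodoacetamide desthiobiotin (IA-DTB) probe, comparing probe-labelled peptide intensities in compound-treated cells against DMSO-treated controls.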

Chain of UniProt P12955 (P12955 whole entry, looked up): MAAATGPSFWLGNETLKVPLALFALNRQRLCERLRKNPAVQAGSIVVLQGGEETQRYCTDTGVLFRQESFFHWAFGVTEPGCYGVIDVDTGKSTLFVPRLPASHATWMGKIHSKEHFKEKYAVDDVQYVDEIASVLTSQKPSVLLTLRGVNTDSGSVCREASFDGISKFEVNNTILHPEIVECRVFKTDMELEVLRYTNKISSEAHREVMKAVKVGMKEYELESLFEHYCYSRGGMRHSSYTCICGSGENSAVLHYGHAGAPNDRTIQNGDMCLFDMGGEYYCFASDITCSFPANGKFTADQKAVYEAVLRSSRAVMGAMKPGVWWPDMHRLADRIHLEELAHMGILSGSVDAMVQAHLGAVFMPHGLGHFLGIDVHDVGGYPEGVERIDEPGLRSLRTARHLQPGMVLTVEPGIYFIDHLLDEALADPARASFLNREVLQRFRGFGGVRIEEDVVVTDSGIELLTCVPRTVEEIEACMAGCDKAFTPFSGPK
Chain of UniProt O15160 (O15160 whole entry, looked up): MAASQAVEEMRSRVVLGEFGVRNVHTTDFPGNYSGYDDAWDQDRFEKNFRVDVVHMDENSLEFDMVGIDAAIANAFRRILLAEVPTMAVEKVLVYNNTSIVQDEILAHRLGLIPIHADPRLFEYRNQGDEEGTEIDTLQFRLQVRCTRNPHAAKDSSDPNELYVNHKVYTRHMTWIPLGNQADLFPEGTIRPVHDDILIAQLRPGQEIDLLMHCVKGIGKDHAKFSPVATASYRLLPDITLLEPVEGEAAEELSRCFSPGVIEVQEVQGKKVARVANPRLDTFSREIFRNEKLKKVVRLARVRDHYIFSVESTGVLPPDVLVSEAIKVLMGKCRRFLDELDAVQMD
Chain of UniProt Q9UIL8 (Q9UIL8 whole entry): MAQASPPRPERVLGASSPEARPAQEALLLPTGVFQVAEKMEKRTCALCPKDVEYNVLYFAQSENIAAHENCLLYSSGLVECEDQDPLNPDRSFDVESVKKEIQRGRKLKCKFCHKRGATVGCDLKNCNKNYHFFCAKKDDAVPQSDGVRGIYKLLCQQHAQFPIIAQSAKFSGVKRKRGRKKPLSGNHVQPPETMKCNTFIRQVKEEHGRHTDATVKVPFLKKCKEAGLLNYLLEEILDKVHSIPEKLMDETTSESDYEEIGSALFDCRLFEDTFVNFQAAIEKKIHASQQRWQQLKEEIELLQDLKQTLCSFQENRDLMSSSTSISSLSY
Chain of UniProt Q9BZL4 (Q9BZL4 whole entry, looked up): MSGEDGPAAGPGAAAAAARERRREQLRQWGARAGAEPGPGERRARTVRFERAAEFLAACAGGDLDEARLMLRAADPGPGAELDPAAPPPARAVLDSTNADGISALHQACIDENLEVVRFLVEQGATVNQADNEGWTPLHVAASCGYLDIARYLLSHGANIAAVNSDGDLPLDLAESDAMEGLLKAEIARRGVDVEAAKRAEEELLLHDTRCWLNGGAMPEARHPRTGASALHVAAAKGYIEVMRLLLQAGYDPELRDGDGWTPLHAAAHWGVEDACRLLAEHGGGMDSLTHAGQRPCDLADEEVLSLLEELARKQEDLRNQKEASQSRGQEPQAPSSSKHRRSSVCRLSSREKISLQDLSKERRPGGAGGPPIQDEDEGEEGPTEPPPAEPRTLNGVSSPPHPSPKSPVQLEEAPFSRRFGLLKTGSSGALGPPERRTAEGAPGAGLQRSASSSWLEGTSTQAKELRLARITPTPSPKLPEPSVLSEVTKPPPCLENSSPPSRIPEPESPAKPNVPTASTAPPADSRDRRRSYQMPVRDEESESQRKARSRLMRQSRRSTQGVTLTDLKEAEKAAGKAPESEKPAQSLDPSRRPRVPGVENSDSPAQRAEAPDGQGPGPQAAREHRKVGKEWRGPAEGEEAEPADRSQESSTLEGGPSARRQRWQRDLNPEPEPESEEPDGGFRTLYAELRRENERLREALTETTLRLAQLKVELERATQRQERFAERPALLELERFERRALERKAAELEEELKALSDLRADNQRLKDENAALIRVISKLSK
Chain of UniProt Q99570 (Q99570 whole entry, looked up): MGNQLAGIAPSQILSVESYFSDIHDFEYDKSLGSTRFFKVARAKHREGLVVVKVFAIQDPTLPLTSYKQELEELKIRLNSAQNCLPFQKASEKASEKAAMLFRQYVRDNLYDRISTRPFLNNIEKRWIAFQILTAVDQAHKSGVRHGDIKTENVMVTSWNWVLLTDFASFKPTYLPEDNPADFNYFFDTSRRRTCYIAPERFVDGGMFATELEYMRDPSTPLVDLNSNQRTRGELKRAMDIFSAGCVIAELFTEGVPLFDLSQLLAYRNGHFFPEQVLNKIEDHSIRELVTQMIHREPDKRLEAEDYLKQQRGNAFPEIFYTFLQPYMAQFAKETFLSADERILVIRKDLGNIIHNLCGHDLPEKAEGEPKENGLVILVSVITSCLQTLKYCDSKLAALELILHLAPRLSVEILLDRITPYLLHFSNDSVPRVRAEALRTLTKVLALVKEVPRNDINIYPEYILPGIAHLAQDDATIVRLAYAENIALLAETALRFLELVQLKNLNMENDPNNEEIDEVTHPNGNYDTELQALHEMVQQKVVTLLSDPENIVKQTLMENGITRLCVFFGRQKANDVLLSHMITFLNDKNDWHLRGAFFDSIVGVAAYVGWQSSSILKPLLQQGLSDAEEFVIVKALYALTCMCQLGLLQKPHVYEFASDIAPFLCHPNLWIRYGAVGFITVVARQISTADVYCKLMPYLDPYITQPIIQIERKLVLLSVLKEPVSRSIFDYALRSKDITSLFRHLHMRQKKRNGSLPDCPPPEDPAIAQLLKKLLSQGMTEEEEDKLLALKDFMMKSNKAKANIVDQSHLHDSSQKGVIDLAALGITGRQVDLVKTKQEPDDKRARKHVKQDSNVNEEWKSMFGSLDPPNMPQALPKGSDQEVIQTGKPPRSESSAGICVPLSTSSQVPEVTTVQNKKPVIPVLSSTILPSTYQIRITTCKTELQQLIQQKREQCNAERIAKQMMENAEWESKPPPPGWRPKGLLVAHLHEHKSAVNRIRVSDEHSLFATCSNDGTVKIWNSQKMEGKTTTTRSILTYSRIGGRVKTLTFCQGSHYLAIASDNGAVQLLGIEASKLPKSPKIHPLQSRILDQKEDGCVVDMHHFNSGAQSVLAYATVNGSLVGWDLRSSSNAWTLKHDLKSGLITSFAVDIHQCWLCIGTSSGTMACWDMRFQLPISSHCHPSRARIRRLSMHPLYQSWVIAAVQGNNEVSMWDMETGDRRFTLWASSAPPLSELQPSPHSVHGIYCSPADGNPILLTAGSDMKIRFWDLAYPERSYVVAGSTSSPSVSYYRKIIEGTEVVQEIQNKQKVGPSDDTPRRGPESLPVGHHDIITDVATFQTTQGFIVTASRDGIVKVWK

Target | probe-labelled cysteine peptide fold change (10 µM) | probe-labelled cysteine peptide fold change (50 µM)
PIK3R4_Q99570_955_EQCNAER (UniProt Q99570) | -0.0631 | -0.105
PECAM1_P16284_109_CTVIVNNK (UniProt P16284) | 0.126 | 0.476
PEPD_P12955_158_GVNTDSGSVCR (UniProt P12955) | 0.0721 | -0.0568
POLR1C_O15160_214_PVHDDILIAQLRPGQEIDLLMHCVK (UniProt O15160) | -0.00122 | -0.0368
PPP1R12C_Q9BZL4_297_LLAEHGGGMDSLTHAGQRPCDLADEEVLSLLEELAR (UniProt Q9BZL4) | 0.136 | -0.278
PHF11_Q9UIL8_135_NYHFFCAK (UniProt Q9UIL8) | -0.0148 | 0.156
